In PubChem BioAssay (EPA / NIEHS):
Records with an inconclusive call do not appear. Calls of active or inactive are those of the source. The calls were made as follows: active = hit-call score of the fitted dose curve at least 0.9, where 1 is the maximum; inconclusive = response in the unintended direction; inactive = score below 0.9.

Legend:
[1] = test system: rat Monoamine Oxidase, MAO-A, Central (MAOAC), gene 29253; test: NVS_ENZ_rMAOAC: NovaScreen (NVS) Enzymatic Assay for rat Monoamine Oxidase, MAO-A, Central (MAOAC) (AID 2283243);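 also: potency refers to inhibition seen as signal drop below DMSO baseline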
Procedure, shortened: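 Lysate-based radiometric enzyme assay using rat brain tissue; 1.5 h treatment; 25 uM single-point duplicate screen, concentration-response follow-up; loss of signal versus DMSO.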

[2] = molecular target: guinea pig Opioid, Kappa 1 Receptor (OpiateK), OPRK1 (gene 100135587) (UniProt P41144); test: NVS_GPCR_gOpiateK: NovaScreen (NVS) G Protein-Coupled Receptor Assay for guinea pig Opioid, Kappa 1 Receptor (OpiateK) (AID 2283252);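 also: radioligand displacement from kappa opioid receptor in guinea pig cerebellar membranes; active means reduced radioligand binding relative to DMSO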
Procedure, shortened: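 Radioligand competition binding using guinea pig cerebellum membrane fraction; 2 h exposure; filter radiodetection. Single concentration 25 uM (duplicate), follow-up concentration-response for actives.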

[3] = molecular target: sheep Cyclooxygenase-1 (Cox1), PTGS1 (gene 443551) (UniProt P05979); test: NVS_ENZ_oCOX1: NovaScreen (NVS) Enzymatic Assay for sheep Cyclooxygenase-1 (Cox1) (AID 2283239);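 also: actives reduce cyclooxygenase activity so potencies are for inhibitors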
Procedure, shortened: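 Ovine seminal vesicle extract; absorbance (colorimetric) enzyme read-out at 0.66 h post-dose. Primary: single conc 25 uM, duplicate. Follow-up: concentration series on actives. Activity = signal loss vs DMSO baseline.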

[4] = molecular target: human Serotonin, 5-Hydroxytryptamine Receptor 7 (5HT7), HTR7 (gene 3363) (UniProt P34969); test: NVS_GPCR_h5HT7: NovaScreen (NVS) G Protein-Coupled Receptor Assay for human Serotonin, 5-Hydroxytryptamine Receptor 7 (5HT7) (AID 2283255);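 also: hits reduce specific radioligand binding relative to DMSO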
Procedure, shortened: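 Filter-bound radioactivity counted after 1 h, with loss of specific radioligand binding fitted against DMSO. Membrane protein came from CHO cells expressing human 5HT7. Chemicals were tested first at 25 uM in duplicate, then in concentration series if active.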

[5] = molecular target: rat Monoamine Oxidase, MAO-B, Peripheral (MAOBP), Maob (gene 25750) (UniProt P19643); test: NVS_ENZ_rMAOBP: NovaScreen (NVS) Enzymatic Assay for rat Monoamine Oxidase, MAO-B, Peripheral (MAOBP) (AID 2283242)
[6] = test system: rat Monoamine Oxidase, MAO-A, Peripheral (MAOAP), gene 29253; test: NVS_ENZ_rMAOAP: NovaScreen (NVS) Enzymatic Assay for rat Monoamine Oxidase, MAO-A, Peripheral (MAOAP) (AID 2283237)
Procedure, shortened: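 Scintillation counting tracked MAO-A activity in a cell-free rat liver mitochondrial membrane prep, read 1.17 hours after compound addition. Single-point duplicate testing at 25 uM preceded concentration-response follow-up; activity was fitted relative to DMSO.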

[7] = molecular target: rat Monoamine Oxidase, MAO-B, Central (MAOBC), Maob (gene 25750) (UniProt P19643); test: NVS_ENZ_rMAOBC: NovaScreen (NVS) Enzymatic Assay for rat Monoamine Oxidase, MAO-B, Central (MAOBC) (AID 2283238)
Procedure, shortened: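 Here MAO-B activity in rat brain preparations is quantified radiometrically, counts taken at 1.17 hours. Concentration-response runs reach 50 uM, with plate controls, and values are fitted as loss of signal from the DMSO baseline.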

[8] = molecular target: human Serotonin, 5-Hydroxytryptamine Receptor 6 (5HT6), HTR6 (gene 3362) (UniProt P50406); test: NVS_GPCR_h5HT6: NovaScreen (NVS) G Protein-Coupled Receptor Assay for human Serotonin, 5-Hydroxytryptamine Receptor 6 (5HT6) (AID 2283253)
Procedure, shortened: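 Filter scintillation counting of radioligand displacement from HEK293-expressed 5HT6, 1 hour post-dose, with loss of signal relative to DMSO. Single 25 uM duplicates first, with concentration series for confirmation.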

[9] = molecular target: human Adenosine A2a Receptor (AdoRA2a), ADORA2A (gene 135) (UniProt P29274); test: NVS_GPCR_hAdoRA2a: NovaScreen (NVS) G Protein-Coupled Receptor Assay for human Adenosine A2a Receptor (AdoRA2a) (AID 2283256)
Procedure, shortened: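 HEK293-derived receptor preparation, radioligand displacement, 1.5 h, filtration + scintillation read. Loss of bound signal scored vs DMSO. Single-point 25 uM in duplicate first, then concentration-response for actives.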

[10] = molecular target: bovine Dopamine Receptor (DR), Non-selective Binding, DRD1 (gene 281125) (UniProt Q95136); test: NVS_GPCR_bDR_NonSelective: NovaScreen (NVS) G Protein-Coupled Receptor Assay for bovine Dopamine Receptor (DR), Non-selective Binding (AID 2283241)
Procedure, shortened: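 Filter-based radioligand binding with bovine striatal membrane, incubated 1 h; DMSO as negative baseline. Initial duplicate single-point test at 25 uM preceded concentration series for actives.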

[11] = test system: guinea pig Leukotriene B4 Receptor (LTB4), gene 100379538; test: NVS_GPCR_gLTB4: NovaScreen (NVS) G Protein-Coupled Receptor Assay for guinea pig Leukotriene B4 Receptor (LTB4) (AID 2283247)
Procedure, shortened: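 Membranes from guinea pig spleen incubated 2 h with radioligand and compound; bound counts measured by filtration and scintillation. Screened first at 25 uM in duplicate, then actives titrated to a 50 uM top concentration relative to DMSO.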

[12] = molecular target: human Serotonin, 5-Hydroxytryptamine Receptor 5A (5HT5A), HTR5A (gene 3361) (UniProt P47898); test: NVS_GPCR_h5HT5A: NovaScreen (NVS) G Protein-Coupled Receptor Assay for human Serotonin, 5-Hydroxytryptamine Receptor 5A (5HT5A) (AID 2283251)
Procedure, shortened: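 Membranes from HEK293 cells, radioligand binding read by filtration and scintillation after 1 h. Single-concentration duplicate testing at 25 uM, then concentration-response for actives; positive-direction fitting relative to DMSO.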

[13] = test system: bovine Histamine 1 Receptor (H1), gene 281231; test: NVS_GPCR_bH1: NovaScreen (NVS) G Protein-Coupled Receptor Assay for bovine Histamine 1 Receptor (H1) (AID 2283246)
Procedure, shortened: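 Hits from a 25 uM duplicate primary screen were retested in concentration series (top 50 uM); binding measured as scintillation-counted displacement of radioligand from bovine cerebellar membranes after 1 h, normalised to DMSO.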

[14] = molecular target: guinea pig Leukotriene D4 Receptor (LTD4), CYSLTR1 (gene 100135514) (UniProt Q2NNR5); test: NVS_GPCR_gLTD4: NovaScreen (NVS) G Protein-Coupled Receptor Assay for guinea pig Leukotriene D4 Receptor (LTD4) (AID 2283248)
Procedure, shortened: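 Guinea pig lung membrane preparation; bound radioligand measured by filter scintillation after 1 h, loss of signal versus DMSO marking displacement. Compounds tested at 25 uM in duplicate, hits retested to max 50 uM.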

Chain of human Serotonin, 5-Hydroxytryptamine Receptor 6 (5HT6), HTR6 (gene 3362) (P50406 whole entry, looked up): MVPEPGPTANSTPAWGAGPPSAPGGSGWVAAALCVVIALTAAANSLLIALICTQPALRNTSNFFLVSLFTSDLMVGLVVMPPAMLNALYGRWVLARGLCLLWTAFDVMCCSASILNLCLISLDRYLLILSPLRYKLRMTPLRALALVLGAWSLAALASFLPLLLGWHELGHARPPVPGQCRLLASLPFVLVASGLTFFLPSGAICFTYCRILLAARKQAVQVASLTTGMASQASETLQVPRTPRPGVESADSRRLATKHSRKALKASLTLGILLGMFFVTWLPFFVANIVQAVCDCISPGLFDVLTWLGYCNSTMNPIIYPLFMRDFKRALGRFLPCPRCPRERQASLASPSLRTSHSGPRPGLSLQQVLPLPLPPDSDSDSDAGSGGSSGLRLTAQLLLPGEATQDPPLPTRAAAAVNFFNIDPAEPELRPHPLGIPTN
Chain of human Serotonin, 5-Hydroxytryptamine Receptor 7 (5HT7), HTR7 (gene 3363) (P34969 whole entry, looked up): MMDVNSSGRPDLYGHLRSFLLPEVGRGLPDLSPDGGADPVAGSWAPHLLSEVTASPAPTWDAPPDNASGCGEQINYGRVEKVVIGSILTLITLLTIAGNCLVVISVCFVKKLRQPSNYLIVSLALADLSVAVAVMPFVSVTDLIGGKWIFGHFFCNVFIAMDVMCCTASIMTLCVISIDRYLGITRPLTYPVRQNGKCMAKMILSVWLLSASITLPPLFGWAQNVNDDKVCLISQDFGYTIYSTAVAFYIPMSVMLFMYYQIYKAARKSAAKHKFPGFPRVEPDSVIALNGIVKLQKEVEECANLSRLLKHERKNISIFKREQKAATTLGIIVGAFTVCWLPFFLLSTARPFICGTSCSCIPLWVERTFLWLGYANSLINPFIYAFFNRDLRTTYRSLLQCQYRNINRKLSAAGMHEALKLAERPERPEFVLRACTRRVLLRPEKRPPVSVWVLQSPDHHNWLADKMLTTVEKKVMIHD
Chain of rat Monoamine Oxidase, MAO-B, Central (MAOBC), Maob (gene 25750) (P19643 whole entry, looked up): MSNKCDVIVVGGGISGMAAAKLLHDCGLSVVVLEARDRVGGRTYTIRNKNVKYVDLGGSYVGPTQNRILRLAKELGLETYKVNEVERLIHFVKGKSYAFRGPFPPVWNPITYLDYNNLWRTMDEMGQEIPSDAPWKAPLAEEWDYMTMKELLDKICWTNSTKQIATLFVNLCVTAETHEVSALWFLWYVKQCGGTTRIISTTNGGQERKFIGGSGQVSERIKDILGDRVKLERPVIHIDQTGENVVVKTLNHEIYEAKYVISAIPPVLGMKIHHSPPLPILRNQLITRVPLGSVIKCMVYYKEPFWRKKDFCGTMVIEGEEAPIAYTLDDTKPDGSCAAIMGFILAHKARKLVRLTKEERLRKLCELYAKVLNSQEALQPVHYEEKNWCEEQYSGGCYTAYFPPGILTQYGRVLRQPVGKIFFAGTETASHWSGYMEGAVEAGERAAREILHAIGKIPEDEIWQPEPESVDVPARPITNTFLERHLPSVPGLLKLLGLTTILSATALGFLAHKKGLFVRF
Chain of rat Monoamine Oxidase, MAO-B, Peripheral (MAOBP), Maob (gene 25750) (P19643 whole entry, looked up): as above
Chain of sheep Cyclooxygenase-1 (Cox1), PTGS1 (gene 443551) (P05979 whole entry, looked up): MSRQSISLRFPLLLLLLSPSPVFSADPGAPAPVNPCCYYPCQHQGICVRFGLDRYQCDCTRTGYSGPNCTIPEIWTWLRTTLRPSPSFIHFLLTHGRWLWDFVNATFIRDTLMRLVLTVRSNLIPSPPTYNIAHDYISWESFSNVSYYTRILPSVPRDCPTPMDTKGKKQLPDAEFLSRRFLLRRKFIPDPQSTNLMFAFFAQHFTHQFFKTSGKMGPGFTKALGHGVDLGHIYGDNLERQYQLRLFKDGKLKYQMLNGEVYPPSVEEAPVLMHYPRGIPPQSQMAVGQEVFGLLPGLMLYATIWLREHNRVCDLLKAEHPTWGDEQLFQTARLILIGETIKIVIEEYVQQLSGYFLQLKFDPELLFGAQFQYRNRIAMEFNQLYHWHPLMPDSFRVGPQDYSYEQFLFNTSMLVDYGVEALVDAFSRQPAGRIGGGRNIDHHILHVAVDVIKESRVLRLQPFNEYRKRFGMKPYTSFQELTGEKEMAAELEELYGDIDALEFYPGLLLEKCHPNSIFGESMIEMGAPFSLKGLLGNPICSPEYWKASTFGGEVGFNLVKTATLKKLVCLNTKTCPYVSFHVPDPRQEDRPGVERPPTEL
Chain of bovine Dopamine Receptor (DR), Non-selective Binding, DRD1 (gene 281125) (Q95136 whole entry, looked up): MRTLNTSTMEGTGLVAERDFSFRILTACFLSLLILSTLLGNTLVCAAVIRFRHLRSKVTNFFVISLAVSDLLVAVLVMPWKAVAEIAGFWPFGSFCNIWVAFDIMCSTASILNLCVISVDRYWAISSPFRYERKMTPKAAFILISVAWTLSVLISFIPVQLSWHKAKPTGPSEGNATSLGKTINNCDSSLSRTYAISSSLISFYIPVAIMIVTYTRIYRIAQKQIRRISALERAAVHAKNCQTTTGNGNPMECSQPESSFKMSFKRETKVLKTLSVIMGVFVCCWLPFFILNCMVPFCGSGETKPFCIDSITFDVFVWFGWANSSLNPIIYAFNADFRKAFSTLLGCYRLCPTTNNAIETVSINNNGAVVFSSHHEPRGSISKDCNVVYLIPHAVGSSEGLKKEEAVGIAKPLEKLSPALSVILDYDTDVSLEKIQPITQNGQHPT
Chain of guinea pig Leukotriene D4 Receptor (LTD4), CYSLTR1 (gene 100135514) (Q2NNR5 whole entry, looked up): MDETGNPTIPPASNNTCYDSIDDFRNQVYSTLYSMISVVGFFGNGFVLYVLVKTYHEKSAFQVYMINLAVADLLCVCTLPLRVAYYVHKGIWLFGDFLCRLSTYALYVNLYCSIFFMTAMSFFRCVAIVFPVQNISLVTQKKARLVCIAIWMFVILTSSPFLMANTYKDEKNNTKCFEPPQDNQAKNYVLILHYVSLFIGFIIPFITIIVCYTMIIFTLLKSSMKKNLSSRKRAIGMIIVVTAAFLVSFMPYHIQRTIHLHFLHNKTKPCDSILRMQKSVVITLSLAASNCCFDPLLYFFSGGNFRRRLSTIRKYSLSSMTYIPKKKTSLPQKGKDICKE
Chain of guinea pig Opioid, Kappa 1 Receptor (OpiateK), OPRK1 (gene 100135587) (P41144 whole entry, looked up): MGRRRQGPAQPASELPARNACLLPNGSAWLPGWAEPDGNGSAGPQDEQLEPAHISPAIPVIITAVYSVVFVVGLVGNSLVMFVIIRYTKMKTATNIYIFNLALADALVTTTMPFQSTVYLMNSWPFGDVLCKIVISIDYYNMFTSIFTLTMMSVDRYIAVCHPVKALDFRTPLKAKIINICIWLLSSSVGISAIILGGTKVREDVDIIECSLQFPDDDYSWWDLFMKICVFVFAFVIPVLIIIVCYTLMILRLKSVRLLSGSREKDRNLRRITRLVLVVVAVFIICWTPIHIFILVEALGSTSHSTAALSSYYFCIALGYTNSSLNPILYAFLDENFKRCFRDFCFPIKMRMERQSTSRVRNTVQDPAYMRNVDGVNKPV
Chain of human Serotonin, 5-Hydroxytryptamine Receptor 5A (5HT5A), HTR5A (gene 3361) (P47898 whole entry, looked up): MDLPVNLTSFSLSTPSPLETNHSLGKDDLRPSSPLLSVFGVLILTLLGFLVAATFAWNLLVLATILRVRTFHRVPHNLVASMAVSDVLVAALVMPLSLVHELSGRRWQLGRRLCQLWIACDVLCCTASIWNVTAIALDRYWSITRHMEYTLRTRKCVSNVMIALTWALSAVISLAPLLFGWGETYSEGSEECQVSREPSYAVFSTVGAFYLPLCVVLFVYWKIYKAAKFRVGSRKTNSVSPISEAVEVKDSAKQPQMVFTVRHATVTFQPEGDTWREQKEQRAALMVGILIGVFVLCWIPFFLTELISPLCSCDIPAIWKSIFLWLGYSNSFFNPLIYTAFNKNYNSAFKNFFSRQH
Chain of human Adenosine A2a Receptor (AdoRA2a), ADORA2A (gene 135) (P29274 whole entry, looked up): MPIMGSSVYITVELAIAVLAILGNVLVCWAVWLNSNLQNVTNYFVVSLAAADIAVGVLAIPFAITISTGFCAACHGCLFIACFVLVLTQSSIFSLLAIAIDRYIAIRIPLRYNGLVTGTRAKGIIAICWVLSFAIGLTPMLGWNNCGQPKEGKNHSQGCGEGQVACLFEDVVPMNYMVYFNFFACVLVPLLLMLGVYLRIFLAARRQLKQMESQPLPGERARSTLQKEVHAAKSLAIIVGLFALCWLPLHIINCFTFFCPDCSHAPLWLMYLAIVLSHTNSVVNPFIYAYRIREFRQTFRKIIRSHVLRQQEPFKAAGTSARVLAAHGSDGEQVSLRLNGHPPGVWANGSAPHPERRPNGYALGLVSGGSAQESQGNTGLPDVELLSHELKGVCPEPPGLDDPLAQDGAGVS

## CCc1cccc(C)c1N(C(=O)CCl)C(C)COC (stereo not drawn)
[1]
  outcome: inactive
[2]
  AC50: 16.2 µM (active)

## CC(C)=CC1C(C(=O)OCN2C(=O)C3=C(CCCC3)C2=O)C1(C)C (stereo not drawn)
[3]
  AC50: 4.96 µM (active)
[4]
  outcome: inactive

## CC(C1CC1)C(O)(Cn1cncn1)c1ccc(Cl)cc1 (stereo not drawn)
[5]
  outcome: inactive

## CCC(=O)Nc1ccc(Cl)c(Cl)c1
[6]
  AC50: 6.9 µM (active)
[7]
  AC50: 13 µM (active)
[5]
  AC50: 25 µM (active)
[1]
  AC50: 15.3 µM (active)
[8]
  AC50: 7.47 µM (active)
[9]
  AC50: 10 µM (active)

## CCOP(=S)(OCC)Oc1ccc([N+](=O)[O-])cc1
[10]
  outcome: inactive
[11]
  AC50: 7.9 µM (active)

## Cc1nn(-c2cc(NS(C)(=O)=O)c(Cl)cc2Cl)c(=O)n1C(F)F
[5]
  outcome: inactive

## Nc1c(Cl)cc([N+](=O)[O-])cc1Cl
[6]
  AC50: 18 µM (active)
[7]
  AC50: 15.3 µM (active)
[5]
  AC50: 39.8 µM (active)
[1]
  AC50: 15.6 µM (active)

## CCCCOC(=O)c1ccccc1C(=O)O
[3]
  outcome: inactive
[10]
  outcome: inactive

## CSc1nnc(C(C)(C)C)c(=O)n1N
[7]
  AC50: 16.8 µM (active)
[5]
  outcome: inactive

## O=c1ccc(=O)[nH][nH]1
[5]
  outcome: inactive
[12]
  outcome: inactive

## CC(=NC#N)N(C)Cc1ccc(Cl)nc1
[1]
  AC50: 13.3 µM (active)

## CCOP(=O)(SC(C)CC)N1CCSC1=O (stereo not drawn)
[13]
  outcome: inactive

## O=C(O)c1cc(Oc2ccc(C(F)(F)F)cc2Cl)ccc1[N+](=O)[O-]
[11]
  outcome: inactive

## CCCOCC(=Nc1ccc(Cl)cc1C(F)(F)F)n1ccnc1
[14]
  outcome: inactive

## CCOP(=S)(OCC)Oc1cc(C)nc(C(C)C)n1
[14]
  outcome: inactive

## CC(C)N(C(=O)SCC(Cl)=C(Cl)Cl)C(C)C
[8]
  outcome: inactive

## C=C(C)[C@H]1Cc2c(ccc3c2O[C@@H]2COc4cc(OC)c(OC)cc4[C@@H]2C3=O)O1
[8]
  AC50: 1.13 µM (active)

## CC(C)[C@H](C(=O)O[C@H](C#N)c1cccc(Oc2ccccc2)c1)c1ccc(Cl)cc1
[4]
  AC50: 6.87 µM (active)

## Cc1cc(C2CC2)nc(Nc2ccccc2)n1
[4]
  AC50: 25 µM (active)
